The values that follow come from PubChem BioAssay (Tox21).

“And” between values parts separate entries of the source, which are not always exact repeats. Equal entries are not always repeated. Records with an inconclusive call do not appear. Some compounds were tested as several samples or in several runs, with calls that do not always agree. The source made the active and inactive calls. Unless noted, the call rests on the fitted dose curve; in most records, active means well fitted inhibition curve with a large enough effect in the repeat runs; inconclusive means weak or mixed curves, or effect the other way; inactive means no such curve, though single readings can be large or run the other way.
Potency means the concentration at half of the fitted maximal effect.

One test deals with Nuclear receptor ROR-gamma (Homo sapiens) (UniProt P51449). Briefly: qHTS assay to identify small molecule antagonists of the retinoid-related orphan receptor gamma (ROR-gamma) signaling pathway (AID 1159521; further: nearly all actives have a fitted effect of over 50% in size;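 on activity change, negative = inhibition: CHO cells with doxycycline inducible ROR-gamma driving an RORE luciferase reporter; top concentration of the series differs between compounds; on the % scale 0 is the no-effect control and ±100 the full control effect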). Conditions: Tet-on RORgamma CHO cells, RORE-luciferase, 16 h; series mostly up to 92.4 µM; activity change, negative = inhibition: at the top concentration. In a few lines:
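CHO cells expressing RORγ under a TET-on promoter, luciferase under RORE control. Dox 1 uM final, 16 h; compounds added 2 h prior. Luminescence decrease measured.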
On the technique in general: Quantitative high-throughput screening tests each substance at several concentrations.
In the case of `CC(=O)/C=C/c1ccc2c(c1)OCO2`, the “activity change, negative = inhibition” value is -11.6% (inactive).
As to `ClC1=C(Cl)[C@]2(Cl)[C@@H]3[C@@H]4C[C@@H]([C@H]5O[C@@H]45)[C@@H]3[C@@]1(Cl)C2(Cl)Cl`, the Potency was 19.3 µM (active).
In the case of `SCc1ccco1`, the “activity change, negative = inhibition” value was -19.1% (inactive).
Take `Clc1ccc(C(c2ccccc2Cl)C(Cl)(Cl)Cl)cc1` (stereo unspecified): the Potency is 40.2 µM (active).
Still for that read-out and setting: to `CC(C)(c1ccc(O)c(-c2ccccc2)c1)c1ccc(O)c(-c2ccccc2)c1` belongs 21.7 µM (active).
Regarding `CC[C@H]1C[C@@H]2C[C@H]3c4[nH]c5ccc(OC)cc5c4CCN(C2)[C@@H]13`, the “activity change, negative = inhibition” value is -14.3% (inactive).
In the case of `Cc1cc(Cl)ccc1O[C@H](C)C(=O)O`, the “activity change, negative = inhibition” value is -11.7% (inactive).
For the compound `CCC(C)c1cc([N+](=O)[O-])cc([N+](=O)[O-])c1OC(=O)C=C(C)C` (stereo unspecified), the Potency was 17.2 µM (active).
Regarding `CC(=[OH+])/C=C(/C)[O-].CC(=[OH+])/C=C(\C)[O-].CC(=[OH+])/C=C(\C)[O-].[Al]`, the “activity change, negative = inhibition” value was 1.33% (inactive).
On the same count and under the same terms, to `CCC(C)c1cc(C(C)(C)C)cc(-n2nc3ccccc3n2)c1O` (stereo unspecified) belongs 13.6% [at 42.5 µM] (inactive).
With `ClC1=C(Cl)C2(Cl)C3C(Cl)C=CC3C1(Cl)C2(Cl)Cl` (stereo unspecified), the Potency is 61.4 µM (active) and inactive.
Turning to `C[CH2][Hg][N]1C(=O)C2C(C1=O)C1(Cl)C(Cl)=C(Cl)C2(Cl)C1(Cl)Cl` (stereo unspecified), the Potency is 2.31 µM (active).
On the same count and under the same terms, to `[Cl][Sn]([c]1ccccc1)([c]1ccccc1)[c]1ccccc1` belongs 0.082 µM (active); to `Cc1cc(C(C)(C)c2cc(C)c(O)c(C)c2)cc(C)c1O`, 26.4 µM (active); to `CC(C)(C)C(O)C(Oc1ccc(-c2ccccc2)cc1)n1cncn1` (stereo unspecified), 27.3 µM (active).
Take `C=COCCCl`: the “activity change, negative = inhibition” value is -0.834% (inactive).
Regarding `O=C1C=CC(=O)c2ccccc21`, the Potency was 1.54 µM (active).
Still for that read-out and setting: to `C=CC(=O)OCC(COC(=O)C=C)(COC(=O)C=C)COC(=O)C=C` belongs 3.44 µM (active); to `CC1(C)CN=C(NN=C(/C=C/c2ccc(C(F)(F)F)cc2)/C=C/c2ccc(C(F)(F)F)cc2)NC1`, 12.2 µM (active).
Still for that read-out and setting: to `CC(=O)C(Cl)(Cl)Cl` belongs 9.35 µM (active); to `CN(C)[C@@H]1C(=O)C(C(N)=O)=C(O)[C@@]2(O)C(=O)C3=C(O)c4c(O)ccc(Cl)c4[C@@](C)(O)[C@H]3C[C@@H]12`, 49.6 µM (active); to `c1ccc(Nc2ccc3ccccc3c2)cc1`, “inactive”.
With `Clc1ccc(COC(Cn2ccnc2)c2ccc(Cl)cc2Cl)cc1` (stereo unspecified), the Potency was 45.3 µM (active) and 30.5 µM (active) and 23.7 µM (active).
In the case of `COc1cccc2c1C(=O)c1c(O)c3c(c(O)c1C2=O)C[C@@](O)(C(=O)CO)CC3OC1CC(N2CCOC(OC)C2)C(O)C(C)O1` (stereo partly specified), the Potency is 0.298 µM (active).
The same measure, in the same setting: to `Clc1ccc(CO/N=C(\Cn2ccnc2)c2ccc(Cl)cc2Cl)c(Cl)c1` belongs 26.6 µM (active).
As to `COP(=O)(CCC(=O)NCO)OC`, the “activity change, negative = inhibition” value is 5.22% (inactive).
Take `CCCCCCCCCCCCCCCC[n+]1ccccc1`: the Potency was 4.27 µM (active) [middle of 4 runs].
Consider `CCCCCCCCCCCCCCCC[N+](C)(C)C`, for which the Potency is 7.42 µM (active) and 12.2 µM (active) and 5.96 µM (active).
On to `ClC(Cl)=C(c1ccc(Cl)cc1)c1ccc(Cl)cc1`, for which the Potency was 62.6 µM (active).
Regarding `CSCCCN=C=S`, the “activity change, negative = inhibition” value was 28.9% (inactive).
For the compound `ClC1=C(Cl)[C@]2(Cl)[C@@H]3[C@@H](Cl)[C@@H](Cl)C[C@@H]3[C@@]1(Cl)C2(Cl)Cl`, the “activity change, negative = inhibition” value was -0.387% (inactive).

Test system in another test: not listed separately
Description: qHTS assay to identify small molecule agonists of the AP-1 signaling pathway - cell viability counter screen (AID 1159525; calls by dose curve; further: nearly all actives have a fitted effect of over 55% in size). Conditions: ME-180 (cervical carcinoma) AP-1-bla cells viability, ATP luminescence, 5 h; series mostly up to 76.8 µM; viability change, negative = cytotoxic: at the top concentration. In a few lines:
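AP-1-bla ME-180 cells in Opti-MEM with 0.5% dialyzed FBS, compound exposure 5 h at 37 C in 15-point titration. Viability read in the same wells as ATP content by CellTiter-Glo luminescence, normalised to tetra-n-octylammonium bromide and DMSO controls.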
As to `CC(C)Oc1cccc(NC(=O)c2ccccc2C(F)(F)F)c1`, the “viability change, negative = cytotoxic” value was -7.19% (inactive).
Take `ClC1=C(Cl)[C@]2(Cl)[C@@H]3[C@@H]4C[C@@H]([C@H]5O[C@@H]45)[C@@H]3[C@@]1(Cl)C2(Cl)Cl`: the Potency was 43.6 µM (active).
As for `SCc1ccco1`, the “viability change, negative = cytotoxic” value is 0.176% (inactive).
Still for that read-out and setting: to `CC(C)(C)c1cc([N+](=O)[O-])cc(C(C)(C)C)c1O` belongs -14.9% (inactive).
Regarding `Clc1ccc(C(c2ccccc2Cl)C(Cl)(Cl)Cl)cc1` (stereo unspecified), the Potency is 36.1 µM (active).
Consider `CC(C)(c1ccc(O)c(-c2ccccc2)c1)c1ccc(O)c(-c2ccccc2)c1`, for which the Potency is 17.4 µM (active).
Take `Cc1cc(Cl)ccc1O[C@H](C)C(=O)O`: the “viability change, negative = cytotoxic” value is 2.19% (inactive).
Take `CCC(C)c1cc([N+](=O)[O-])cc([N+](=O)[O-])c1OC(=O)C=C(C)C` (stereo unspecified): the “viability change, negative = cytotoxic” value was 7.65% (inactive).
On to `CC(=[OH+])/C=C(/C)[O-].CC(=[OH+])/C=C(\C)[O-].CC(=[OH+])/C=C(\C)[O-].[Al]`, for which the “viability change, negative = cytotoxic” value is 7.61% (inactive).
Same read-out and setting: to `CCC(C)c1cc(C(C)(C)C)cc(-n2nc3ccccc3n2)c1O` (stereo unspecified) belongs -3.58% [at 35.3 µM] (inactive).
`ClC1=C(Cl)C2(Cl)C3C(Cl)C=CC3C1(Cl)C2(Cl)Cl` (stereo unspecified): the Potency is 43.8 µM (active).
On the same count and under the same terms, to `C[CH2][Hg][N]1C(=O)C2C(C1=O)C1(Cl)C(Cl)=C(Cl)C2(Cl)C1(Cl)Cl` (stereo unspecified) belongs 6.57 µM (active).
As for `CC(=O)OC1(c2ccccc2)CCN(CCc2ccccc2)CC1`, the “viability change, negative = cytotoxic” value was -6.5% (inactive).
With `[Cl][Sn]([c]1ccccc1)([c]1ccccc1)[c]1ccccc1`, the Potency is 10.4 µM (active).
`CC(C)(C)C(O)C(Oc1ccc(-c2ccccc2)cc1)n1cncn1` (stereo unspecified): the “viability change, negative = cytotoxic” value was -15% (inactive).
The same measure, in the same setting: to `[Cd+2].[Cl-].[Cl-]` belongs -32.8% (inactive).
Consider `C=COCCCl`, for which the “viability change, negative = cytotoxic” value was -0.443% (inactive).
`O=C1C=CC(=O)c2ccccc21`: the Potency is 15.5 µM (active).
Same read-out and setting: to `CC1(C)CN=C(NN=C(/C=C/c2ccc(C(F)(F)F)cc2)/C=C/c2ccc(C(F)(F)F)cc2)NC1` belongs 43.6 µM (active).
Regarding `CC(=O)C(Cl)(Cl)Cl`, the “viability change, negative = cytotoxic” value is 0.0707% (inactive).
The same measure, in the same setting: to `CN(C)[C@@H]1C(=O)C(C(N)=O)=C(O)[C@@]2(O)C(=O)C3=C(O)c4c(O)ccc(Cl)c4[C@@](C)(O)[C@H]3C[C@@H]12` belongs 13.4% (inactive).
For the compound `c1ccc(Nc2ccc3ccccc3c2)cc1`, the Potency was 48.7 µM (active).
Still for that read-out and setting: to `Clc1ccc(COC(Cn2ccnc2)c2ccc(Cl)cc2Cl)cc1` (stereo unspecified) belongs 54.7 µM (active) and 23.9 µM (active).
On to `COc1cccc2c1C(=O)c1c(O)c3c(c(O)c1C2=O)C[C@@](O)(C(=O)CO)CC3OC1CC(N2CCOC(OC)C2)C(O)C(C)O1` (stereo partly specified), for which the “viability change, negative = cytotoxic” value was -0.321% [at 35.3 µM] (inactive).
The same measure, in the same setting: to `COP(=O)(CCC(=O)NCO)OC` belongs 1.48% (inactive).
With `CCCCCCCCCCCCCCCC[n+]1ccccc1`, the Potency is 32.3 µM (active) and 54.9 µM (active) and 43 µM (active).
On the same count and under the same terms, to `CCCCCCCCCCCCCCCC[N+](C)(C)C` belongs 49 µM (active) and 26.8 µM (active); to `ClC(Cl)=C(c1ccc(Cl)cc1)c1ccc(Cl)cc1`, 44.7 µM (active).
On to `CSCCCN=C=S`, for which the “viability change, negative = cytotoxic” value is 1.44% (inactive).
For `ClC1=C(Cl)[C@]2(Cl)[C@@H]3[C@@H](Cl)[C@@H](Cl)C[C@@H]3[C@@]1(Cl)C2(Cl)Cl`, the “viability change, negative = cytotoxic” value is 8.15% (inactive).
